# Assay outcomes from PubChem.
# RORgamma inh: blocks mouse ROR gamma transcriptional activity | Drosophila S2 Gal4-RORgamma UAS-luciferase reporter, 20 h | P51450 | AID 2551 | Potency, µM (series often up to 53.6 µM), without a hit: at the top dose activity change, negative = inhibition, usual class: inhibitors | 5.4% of 310,000 active; also: potency is read from the fitted curve at half-maximal effect; nearly all actives have a fitted effect of over 60% in size
# Target sequence (P51450 whole entry, looked up, the tested form may be a part): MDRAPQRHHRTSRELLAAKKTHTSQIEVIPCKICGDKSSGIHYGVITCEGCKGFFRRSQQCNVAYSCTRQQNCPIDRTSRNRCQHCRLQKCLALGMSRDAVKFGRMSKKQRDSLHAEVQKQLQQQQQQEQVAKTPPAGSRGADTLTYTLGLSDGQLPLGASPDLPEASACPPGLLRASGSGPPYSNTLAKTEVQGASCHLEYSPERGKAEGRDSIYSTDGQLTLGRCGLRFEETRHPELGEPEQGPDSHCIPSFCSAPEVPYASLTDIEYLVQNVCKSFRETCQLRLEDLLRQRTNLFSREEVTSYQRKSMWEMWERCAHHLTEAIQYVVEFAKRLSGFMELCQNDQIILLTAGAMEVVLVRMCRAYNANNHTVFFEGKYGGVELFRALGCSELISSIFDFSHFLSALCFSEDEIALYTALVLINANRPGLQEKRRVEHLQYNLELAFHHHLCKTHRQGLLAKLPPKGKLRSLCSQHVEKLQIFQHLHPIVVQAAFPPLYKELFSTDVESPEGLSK
#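 ROR gamma transcriptional activity was tracked as Gal4-UAS luciferase output in stably transfected Drosophila Schneider cells, with compound added 1 hr before 700 uM copper sulfate induction and a 20 hr ambient-temperature incubation.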
# DT40 TDP1 CPT: DT40-hTDP1 cell growth loss with CPT | Potency, µM (doses to about 46.2 µM), inactives show at the highest dose activity change, negative = growth inhibition, hits mostly inhibitors | 12% of 420,000 active | chicken DT40 Tdp1-/-;hTDP1 cells + 20 nM CPT, ATP luminescence, 48 h; also: potency is read from the fitted curve at half-maximal effect; nearly all actives have a fitted effect of over 55% in size
#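 Chicken DT40 Tdp1-/- cells complemented with human TDP1, 400 cells/well, exposed to compounds plus 20 nM camptothecin for at least 48 h at 37 C; viability read as ATP content by CellTiter-Glo luminescence.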
# ELG1 repair inh: blocks ELG1-dependent DNA repair in HEK293T cells. HEK293T ELG1-luciferase reporter, luminescence, 16 h; DNA damage induced by 5-fluorouridine. Potency, µM (top dose mostly 46.1 µM), for inactives: at the highest dose activity change, negative = inhibition, usual class: inhibitors. 2.3% of 330,000 active; also: potency is read from the fitted curve at half-maximal effect; nearly all actives have a fitted effect of over 55% in size
#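 Overnight (16 hr) co-exposure of 2,000 cells/well to 5-fluorouridine and compound at 37 °C preceded detection. Luciferase was quantified via ONE-Glo luminescence; loss of signal denotes inhibition.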
# IL1B secr inh: inflammasome signaling inhibition, IL-1 beta readout | activity change, % at 57.5 µM | AID 743279 | 4.7% of 360,000 active | THP-1 LPS/ATP IL-1B secretion, AlphaLISA, 16 h; active compounds read low; in the data active = activity change below about -50%; inconclusive = mostly about -30% to -49%
#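 Secreted IL-1B measured by AlphaLISA bead assay after 16 h compound exposure of THP-1 cells; compounds (final up to 57.5 uM) added 1 h before LPS (250 ng/mL) and ATP (1.25 mM) stimulation; lower signal means less secretion.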
# DT40 TDP1 no CPT: qHTS for Inhibitors of human tyrosyl-DNA phosphodiesterase 1 (TDP1): qHTS in cells in absence of CPT. 15% of 420,000 active. DT40 Tdp1-/- hTDP1 cells, no CPT, ATP luminescence, 48 h. Potency, µM (highest dose often 46.2 µM), inactives show at the top dose activity change, negative = growth inhibition, most hits filed as inhibitors; also: potency is read from the fitted curve at half-maximal effect; nearly all actives have a fitted effect of over 55% in size
#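 Seeded 400 DT40-hTDP1 cells/well (vehicle DMSO, no 20 nM CPT); pinned compounds; ≥48 hr at 37 °C; CellTiter-Glo luminescence as viability measure.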
# Gal4-VP16 FLuc: inhibits Gal4-VP16 luciferase reporter, ROR gamma counter-screen. Drosophila S2 Gal4-VP16 UAS-luciferase, luminescence, 20 h. Potency, µM (top dose mostly 53.6 µM), inactives show at the highest dose activity, negative = inhibition, usual class: inhibitors. 3.5% of 310,000 active;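 also: Gal4-VP16 expression switched on by copper sulfate through the metallothionein promoter; potency is read from the fitted curve at half-maximal effect; nearly all actives have a fitted effect of over 50% in size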
# Numbers without * were called inactive; ? = inconclusive; nt = not tested or not shown; ! = not active in a repeat; [ ] = remark or other dose. Compounds with a hit are over-represented: about 21% of the library has one in this group of screens. Unless noted, calls follow the shape of the dose curve; as a rule, active = well fitted curve in the direction sought with a large enough effect; inconclusive = small, poorly fitted or top-dose-only effect, or another doubt; inactive = no such curve, though single readings can be large; an effect the other way counts as inactive or inconclusive. % is scaled to controls: 0 for no effect and ±100 for the full control effect.
SMILES,RORgamma inh,DT40 TDP1 CPT,ELG1 repair inh,IL1B secr inh,DT40 TDP1 no CPT,Gal4-VP16 FLuc
CN(CCCC1CCCC1)C(=O)CCc1nnc(-c2ccccc2)o1,28.6%,-28.3%,?,0.9,?,-9.9%
Cc1ccc(CC(=O)NCc2nc(-c3cccc(C)c3)no2)cc1,nt,-17.4%,nt,nt,?,nt
O=C1[C@H]2[C@H]3[C@H](O)[C@H](O)C/C(=N/OCc4ccccc4)[C@@H]3CC[C@@H]2C(=O)N1Cc1ccc2c(c1)OCO2,-1.1%[10 µM],nt,nt,nt,nt,-2.3%[10 µM]
CC(=O)OC1CC2C(C)(C)C(=O)C=C[C@]2(C)C2CC[C@@]3(C)C(c4ccoc4)OC(=O)C4O[C@@]43[C@]12C (stereo partly drawn),-36.1%,?,nt,nt,?,7.7%
COc1ccc(CCn2c(=N)c(C(=O)NC3CCCC3)cc3c(=O)n4ccccc4nc32)cc1OC,-6.1%,0.731µM*,?,-2.8,0.651µM*,5.6%
CC(NC(=O)c1cc(COc2ccccc2)on1)c1nccs1 (stereo not drawn),-9.5%,?,?,12.0,-20.3%,-0.4%
CCCCc1c(C)c2ccc(OC)c(/C(C)=N\O)c2oc1=O,17.4%,?,-22.7%,?,18.4µM*,-3.0%
C=CC[N@@+]12CC[C@]34c5ccccc5N5/C=C6\C7N(/C=C(\C53)[C@@H](C[C@@H]41)/C(=C/CO)C2)c1ccccc1[C@@]71CC[N@@+]2(CC=C)C/C(=C\CO)[C@@H]6C[C@@H]12 (stereo partly drawn),nt,1.1%,-2.5%,-1.5,11.0%,nt
CCc1nc2ccc(C(=O)NCCc3ccc(OC)cc3)cc2nc1CC,5.4%,?,-8.1%,-29.4,?,-13.2%
CCCCOc1ccc(CONS(=O)(=O)c2ccc(NC(C)=O)cc2)cc1Cl,-17.5%,13µM*,-21.7%,-103.3*,14.6µM*,-29.4%
CC(C)c1ccc(/C=C2\SC(=S)N(CCC(=O)N3CCCCC3CCO)C2=O)cc1 (stereo not drawn),10µM*,?,?,-51.3*,20.6µM*,?
O=C(NC(=S)NCc1ccccc1)C1CCCCC1,1.58µM*,18.4µM*,-4.3%,30.6,20.6µM*,7.08µM*
CC12CCC(/C(=N/O)C1=O)C2(C)C (stereo not drawn),-5.7%,nt,nt,nt,nt,-3.3%
Cc1cc(=O)n2[nH]c(C)c(-c3ccc(Cl)cc3)c2n1,7.08µM*,23.1µM*,?,0.7,?,15.8µM*
COCCNC(=O)C1CCN(Cc2cc3ccccc3n2Cc2ccc(C)cc2)CC1,nt,16.4µM*,nt,nt,20.6µM*,nt
O=C(CCN1CCN(C(=O)c2ccccc2)CC1)c1ccc(Br)cc1,-122.2%,7.31µM*,2.4%,-23.3,8.2µM*,?
Cn1c(=O)oc2cc(S(=O)(=O)NC(Cc3ccccc3)C(=O)Nc3ccc(F)c(Cl)c3)ccc21 (stereo not drawn),nt,-0.3%,nt,nt,-22.1%,nt
Nc1ncnc2c1nc(Br)n2C1OC(CO)C(O)C1O (stereo not drawn),-2.0%,?,nt,nt,2.31µM*,-9.8%
O=C1SC(c2ccccc2)=C/C1=C\N1CCCCC1,-2.6%,-7.9%,?,-24.1,-13.1%,-4.0%
CSc1ccc(COC(=O)c2cc([N+](=O)[O-])ccc2N2CCOCC2)cc1,nt,0.0411µM*,-19.4%,-9.2,0.0259µM*,nt
Cc1cccc(Cc2cnc(NC(=O)c3ccc(C)o3)s2)c1,10µM*,?,?,-12.7,?,?
Cc1ccc2nc(/C(C#N)=C/c3ccc(-c4cccc([N+](=O)[O-])c4)o3)[nH]c2c1,?,?,?,0.0,?,?
O=C(CNC(=O)c1cccs1)N/N=C/c1c[nH]c2ccccc12,2.5%,?,16.8%,8.3,?,8.3%
COc1cccc(-c2csc(NC(=O)Nc3ccccc3)n2)c1,16.6%,7.31µM*,?,-22.5,2.31µM*,?
O=C1/C(=C\c2ccccc2)SC(=S)N1CCC(=O)N1CCCCC1CCO (stereo not drawn),7.2%,?,-3.3%,?,?,1.5%
SMILES,RORgamma inh,DT40 TDP1 CPT,ELG1 repair inh,IL1B secr inh,DT40 TDP1 no CPT,Gal4-VP16 FLuc
Cc1ccc(C(=O)Nc2ccc(-n3c(C)nc4ccccc4c3=O)cc2)cc1[N+](=O)[O-],nt,9.2µM*,nt,nt,7.31µM*,nt
CCCCCn1c(=O)[nH]c2cc(C(=O)N3CCN(c4cccc(C)c4)C(C)C3)ccc2c1=O (stereo not drawn),nt,20.6µM*,nt,nt,9.2µM*,nt
CC1=NN(C(=O)CSCc2ccccc2)C(O)(c2ccc(Cl)cc2)C1 (stereo not drawn),10µM*,-27.9%,-13.2%,-0.8,?,?
CCOc1cccc(-c2nnc3sc(-c4cccs4)nn23)c1,-11.2%,14.6µM*,-13.3%,-12.6,13µM*,-6.9%
CCOC(=O)c1ccccc1NC(=O)c1ccc(Cl)c(S(=O)(=O)N2CCOCC2)c1,nt,?,nt,-20.9,16.4µM*,nt
CCC1CN(CC(=O)NC(C)c2cn(C)nc2C)Cc2cc(OC)ccc2O1 (stereo not drawn),nt,8.6%[9.04 µM],nt,nt,-5.7%,nt
Nc1ccccc1-c1nnc(SCC(=O)Nc2ccccc2OC(F)F)[nH]c1=O,nt,7.6%,6.1%,4.8,-14.4%,nt
COc1cc(-c2noc(C)c2C#Cc2ccsc2)cc(OC)c1OC,-2.3%,0.708µM*!,?,71.6,0.92µM*,-6.7%
CC(OC(=O)c1nc(Cl)ccc1Cl)C(=O)NCc1ccccc1 (stereo not drawn),nt,7.3%,nt,-21.8,-10.3%,nt
O=C(NCCCN1CCOCC1)c1ccc2c(c1)N(Cc1ccc(F)cc1)CCS2,4.6%,16.4µM*,1.6%,-4.8,?,7.7%
Cc1noc(C)c1-c1cc(NCc2ccccc2)ncn1,-13.6%,?,nt,nt,23.1µM*,8.0%
O=C(Nc1cccc(S(=O)(=O)N2CCCCC2)c1)c1ccccc1NS(=O)(=O)c1ccc(F)cc1,?,?,?,0.0,20.6µM*,?
Nc1ccc(Oc2ccc3nc(-c4ccccc4)c(-c4ccc([N+](=O)[O-])cc4)nc3c2)cc1,6.0%,16.4µM*,-9.6%,-0.2,?,-6.1%
COc1ccc(C(=O)NCc2nc(-c3cccc(NC(=O)c4ccc(C)s4)c3)oc2C)cc1,nt,-0.2%[9.04 µM],nt,nt,14.6µM*,nt
CCOc1cc2nc(-c3ccc(OC)c(OC)c3)nc(N3CCOCC3)c2cc1OC,16.2%,20.6µM*,?,-29.8,?,-10.3%
